# Data as given in PubChem BioAssay (Tox21).
# Where “and” joins values, the source holds several entries; their conditions need not be identical. Equal values may be shown once. Results filed as inconclusive are left out. Where a structure was tested more than once in an assay, its records may differ in their call. Calls of active or inactive are those of the source. Unless noted, the call rests on the fitted dose curve; in most records, active means well fitted curve in the direction sought with a large enough effect in the repeat runs; inconclusive means weak or mixed curves; inactive means no such curve, though single readings can be large; an effect the other way counts as inactive or inconclusive.
# Tests used:
# [1] = qHTS assay to identify small molecule agonists of the hypoxia (HIF-1) signaling pathway - cell viability counter screen (AID 1224844; calls by dose curve; further: nearly all actives have a fitted effect of over 50% in size; further: potency means the concentration at half of the fitted maximal effect; on activity change, negative = cytotoxicity: on the % scale 0 is the no-effect control and ±100 the full control effect)
# Procedure, shortened: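 Same wells as the HIF-1 reporter screen; ME-180 cells carrying HRE-bla, 17 hr treatment at 37C; CellTiter-Glo luminescence read after 30 min at room temperature.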
# [2] = qHTS assay to identify small molecule agonists of the hypoxia (HIF-1) signaling pathway (AID 1224846; active means well fitted activation curve with a large enough effect in the signal ratio in the repeat runs, not every such curve was filed as active; the % refers to the signal ratio; further: on the % scale 0 is the no-effect control and ±100 the full control effect)
# Procedure, shortened: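 In ME-180 cells bearing an HRE-bla construct, 17 h treatment with DMSO-dissolved compounds at 37C was followed by CCF4-AM loading to quantify reporter induction.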
# [3] = qHTS assay to identify small molecule agonists of H2AX - cell viability counter screen (AID 1224847; calls by dose curve; further: nearly all actives have a fitted effect of over 30% in size; further: potency means the concentration at half of the fitted maximal effect; on activity change, negative = cytotoxicity: top concentration of the series differs between compounds; on the % scale 0 is the no-effect control and ±100 the full control effect)
# Procedure, shortened: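 CHO-K1 cells plated overnight at 37C, then exposed 3 h at 37C to compounds at 15 concentrations (0.76% DMSO final). Viability by CellTiter-Glo luminescence after 30 min at room temperature.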
# [4] = qHTS RealTime-Glo MT Cell Viability Assay in HepG2 cells - 24 hour (AID 1224867); further: nearly all actives have a fitted effect of over 50% in size; further: potency means the concentration at half of the fitted maximal effect
# Procedure, shortened: (§1)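 HepG2 cells were seeded at 600 cells/well together with NanoLuc luciferase and a cell-permeant prosubstrate, preincubated 5 h at 37 C/5% CO2, then pin-dosed with compounds in DMSO. Nonlytic luminescence from viable cells was read at each time point.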
# [5] = qHTS RealTime-Glo MT Cell Viability Assay in HEK293 cells - 32 hour (AID 1224868); further: nearly all actives have a fitted effect of over 50% in size; further: potency means the concentration at half of the fitted maximal effect
# Procedure, shortened: (§2)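 HEK293 cells were seeded at 600 cells/well together with NanoLuc luciferase and cell-permeant prosubstrate, preincubated 5 h at 37 C/5% CO2, then given compound in DMSO by pintool. Luminescence from viable-cell prosubstrate reduction was read repeatedly over 40 h.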
# [6] = A CellTox Green Cytotoxicity Assay to monitor cytotoxicity in HEK293 cells - 0 hour (AID 1224869); further: nearly all actives have a fitted effect of over 50% in size; further: potency means the concentration at half of the fitted maximal effect
# Procedure, shortened: (§3)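 Homogeneous no-lysis format: HEK293 cell suspension mixed with CellTox Green reagent, seeded, incubated 5 h at 37 C/5% CO2, then dosed by pintool with compound in DMSO.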
# [7] = qHTS RealTime-Glo MT Cell Viability Assay in HepG2 cells - 40 hour (AID 1224870); further: nearly all actives have a fitted effect of over 50% in size; further: potency means the concentration at half of the fitted maximal effect
# Procedure, shortened: (§4)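 HepG2 cells (600/well) mixed with RealTime-Glo MT reagent, settled 5 h at 37 C/5% CO2 before compound addition. Nonlytic NanoLuc luminescence from viable-cell prosubstrate reduction read repeatedly during 40 h treatment at 37 C.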
# [8] = A CellTox Green Cytotoxicity Assay to monitor cytotoxicity in HEK293 cells - 40 hour (AID 1224871); further: nearly all actives have a fitted effect of over 45% in size; further: potency means the concentration at half of the fitted maximal effect
# Procedure, shortened: as §3
# [9] = qHTS RealTime-Glo MT Cell Viability Assay in HEK293 cells - 16 hour (AID 1224872); further: nearly all actives have a fitted effect of over 50% in size; further: potency means the concentration at half of the fitted maximal effect
# Procedure, shortened: as §2
# [10] = qHTS RealTime-Glo MT Cell Viability Assay in HepG2 cells - 8 hour (AID 1224873); further: nearly all actives have a fitted effect of over 55% in size; further: potency means the concentration at half of the fitted maximal effect
# Procedure, shortened: as §4
# [11] = qHTS RealTime-Glo MT Cell Viability Assay in HEK293 cells - 40 hour (AID 1224874); details: RealTime-Glo luminescence; max response: stronger effect = lower value; further: nearly all actives have a fitted effect of over 50% in size; further: potency means the concentration at half of the fitted maximal effect
# Procedure, shortened: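 Measured as luminescence from the same continuously cultured HEK293 wells at successive time points (0, 8, 16, 24, 32, 40 h) after compound addition. Reagent present from seeding; dosing at 5 h; incubation 37 C.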
# [12] = A CellTox Green Cytotoxicity Assay to monitor cytotoxicity in HEK293 cells - 24 hour (AID 1224875); further: nearly all actives have a fitted effect of over 45% in size; further: potency means the concentration at half of the fitted maximal effect
# Procedure, shortened: as §3
# [13] = A CellTox Green Cytotoxicity Assay to monitor cytotoxicity in HepG2 cells - 16 hour (AID 1224876); further: nearly all actives have a fitted effect of over 45% in size; further: potency means the concentration at half of the fitted maximal effect
# Procedure, shortened: (§5)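 Fluorescent DNA-binding dye, 600 HepG2 cells/well, 5 h preincubation then compound in DMSO; same plates read at 0–40 h, 37 C.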
# [14] = qHTS RealTime-Glo MT Cell Viability Assay in HepG2 cells - 32 hour (AID 1224877); further: nearly all actives have a fitted effect of over 55% in size; further: potency means the concentration at half of the fitted maximal effect
# Procedure, shortened: as §1
# [15] = A CellTox Green Cytotoxicity Assay to monitor cytotoxicity in HepG2 cells - 24 hour (AID 1224878); further: nearly all actives have a fitted effect of over 45% in size; further: potency means the concentration at half of the fitted maximal effect
# Procedure, shortened: as §5
# [16] = A CellTox Green Cytotoxicity Assay to monitor cytotoxicity in HepG2 cells - 40 hour (AID 1224879); further: nearly all actives have a fitted effect of over 40% in size; further: potency means the concentration at half of the fitted maximal effect
# Procedure, shortened: as §5
# [17] = biological target: Thyrotropin receptor (Homo sapiens) (UniProt P16473); assay: qHTS assay to identify small molecule agonists of the thyroid stimulating hormone receptor (TSHR) signaling pathway (AID 1224843; calls by dose curve)
# Thyrotropin receptor (Homo sapiens), sequence (P16473 whole entry, looked up): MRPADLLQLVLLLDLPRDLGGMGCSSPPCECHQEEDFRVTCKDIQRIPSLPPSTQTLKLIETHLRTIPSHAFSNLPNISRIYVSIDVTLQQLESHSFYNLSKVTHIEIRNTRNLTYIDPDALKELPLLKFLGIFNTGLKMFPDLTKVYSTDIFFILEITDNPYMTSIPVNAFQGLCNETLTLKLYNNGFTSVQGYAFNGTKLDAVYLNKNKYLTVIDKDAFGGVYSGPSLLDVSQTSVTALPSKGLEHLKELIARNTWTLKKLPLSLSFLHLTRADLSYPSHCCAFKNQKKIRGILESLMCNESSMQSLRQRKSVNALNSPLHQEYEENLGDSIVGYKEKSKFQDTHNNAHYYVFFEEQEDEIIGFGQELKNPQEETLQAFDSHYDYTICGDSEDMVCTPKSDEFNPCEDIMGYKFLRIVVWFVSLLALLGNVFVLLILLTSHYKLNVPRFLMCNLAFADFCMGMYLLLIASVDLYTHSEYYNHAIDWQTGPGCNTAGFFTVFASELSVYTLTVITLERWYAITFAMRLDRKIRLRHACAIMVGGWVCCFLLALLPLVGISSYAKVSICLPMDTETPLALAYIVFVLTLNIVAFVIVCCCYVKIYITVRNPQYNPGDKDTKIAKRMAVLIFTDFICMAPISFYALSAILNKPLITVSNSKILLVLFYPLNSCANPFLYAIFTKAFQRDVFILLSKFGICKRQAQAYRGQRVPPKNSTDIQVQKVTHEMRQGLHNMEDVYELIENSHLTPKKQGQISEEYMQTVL
# Procedure, shortened: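 Agonist-mode screen: TSHR HEK293 cells received test chemicals for half an hour at room temperature, then HTRF cAMP detection reagents for one hour prior to fluorescence measurement. Each chemical ran as a 15-concentration series, triplicated.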
# [18] = qHTS assay to identify small molecule antagonists of the estrogen related receptor (ERR) signaling pathway from Tox21 library (AID 1224848)
# Procedure, shortened: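 Quantitative high-throughput format: ERR reporter cells (2,000/well) pre-incubated 6 h, treated 18 h at 37 C with compounds in DMSO alongside positive and negative controls, then read by ONE-Glo luminescence.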
# [19] = qHTS assay to identify small molecule agonists of the estrogen related receptor (ERR) signaling pathway from Tox21 library (AID 1224849; calls by dose curve; further: on the % scale 0 is the no-effect control and ±100 the full control effect; nearly all actives have a fitted effect of over 15% in size); details: ERR reporter cell line, ONE-Glo luciferase, 18 h
# Procedure, shortened: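 Reporter cells (ERR, NTP source) treated with Tox21 10K compounds 18 h, 37 C. Readout: ONE-Glo luminescence, 30 min RT.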
# [20] = qHTS assay to identify small molecule agonists of H2AX (AID 1224845; active means well fitted activation curve with a large enough effect in the signal ratio in the repeat runs, not every such curve was filed as active; the % refers to the signal ratio; further: on the % scale 0 is the no-effect control and ±100 the full control effect)
# Procedure, shortened: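 Wild-type CHO-K1 cells, plated overnight, exposed 3hr at 37C to 15 concentrations (0.76% DMSO final). Lysed, then HTRF anti-pH2AX (S139) cryptate and anti-H2AX-d2 antibodies, 24 hr room temperature; 665/620 nm emission read.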
structure (smiles),measurement,setting,value
CC(=O)CC(c1ccccc1)c1c(O)c2ccccc2oc1=O (stereo unspecified),Potency,[1],inactive
same,outcome,[2],inactive
same,Potency,[3],inactive
same,Potency,[4],inactive
same,Potency,[5],inactive
same,Potency,[6],inactive
same,Potency,[7],inactive
same,Potency,[8],inactive
same,Potency,[9],inactive
same,Potency,[10],inactive
same,max response,[11],5.95% (inactive) [middle of 4 runs]
same,Potency,[12],inactive
same,Potency,[13],inactive
same,Potency,[14],inactive
same,Potency,[15],inactive
same,Potency,[16],inactive
Nc1ccc2c(c1)CN1C(=O)c3ccccc3C1=N2,activation,[17],-0.704% [at 19 µM] (inactive)
same,activation,[2],0.64% [at 15.8 µM] (inactive)
same,Potency,[3],17 µM (active)
same,"activity change, negative = cytotoxicity",[4],-3.47% [at 15.8 µM] (inactive)
same,Potency,[5],4.65 µM (active)
same,Potency,[6],11.7 µM (active)
same,"activity change, negative = cytotoxic",[7],1.05% [at 15.8 µM] (inactive)
same,Potency,[8],10.4 µM (active)
same,"viability change, negative = cytotoxic",[10],-9.67% [at 15.8 µM] (inactive)
same,Potency,[11],3.69 µM (active)
same,Potency,[12],10.4 µM (active)
same,Potency,[13],10.4 µM (active)
same,"activity change, negative = cytotoxic",[14],-0.629% [at 15.8 µM] (inactive)
same,Potency,[15],10.4 µM (active)
same,Potency,[16],10.4 µM (active)
COc1ccc2cc(S(=O)(=O)N[C@H](CC(=O)N[C@H](Cc3ccc(CN4[C@H](C)CCC[C@@H]4C)cc3)C(=O)N(C)C(C)C)c3ccc4c(c3)OCO4)ccc2c1,Potency,[17],inactive
same,Potency,[1],10.4 µM (active)
same,Potency,[18],25.8 µM (active)
same,"activity change, positive = activation",[19]; at 92.4 µM (top of the series),-76% (inactive)
same,Potency,[4],52 µM (active)
same,Potency,[5],26.1 µM (active)
same,Potency,[6],inactive
same,Potency,[7],52 µM (active)
same,Potency,[8],52 µM (active)
same,Potency,[9],46.3 µM (active)
same,Potency,[10],52 µM (active)
same,Potency,[11],26.1 µM (active)
same,Potency,[13],52 µM (active)
same,Potency,[14],52 µM (active)
same,Potency,[15],52 µM (active)
same,Potency,[16],52 µM (active)
Nc1ccc([N+](=O)[O-])cc1O,Potency,[1],inactive
same,outcome,[2],inactive
same,Potency,[3],inactive
same,Potency,[4],inactive
same,Potency,[5],inactive
same,Potency,[6],inactive
same,Potency,[7],inactive
same,Potency,[8],inactive
same,Potency,[9],inactive
same,Potency,[10],inactive
same,Potency,[12],inactive
same,Potency,[13],inactive
same,Potency,[14],inactive
same,Potency,[15],inactive
same,Potency,[16],inactive
CCCCCCCCCCCCCCCC[N+](C)(C)Cc1ccccc1,Potency,[1],inactive and 44.4 µM (active)
same,Potency,[20],inactive
same,Potency,[3],117 µM (active) and 45.8 µM (active) and 49.2 µM (active)
same,Potency,[18],11.2 µM (active) and 11.1 µM (active) and 11.9 µM (active)
same,"activity change, positive = activation",[19]; at 42.5 µM (top of the series),-56.4% (inactive)
same,"activity change, positive = activation",[19]; at 92.4 µM (top of the series),-78.7% (inactive) and -80.7% (inactive)
same,Potency,[4],22.6 µM (active) and 15.8 µM (active) and 10.7 µM (active)
same,Potency,[5],7.14 µM (active) and 11.2 µM (active) and 3.38 µM (active)
same,Potency,[6],inactive
same,Potency,[7],14.2 µM (active) and 12.5 µM (active) and 8.49 µM (active)
same,Potency,[8],50.5 µM (active) and 39.6 µM (active) and 23.9 µM (active)
same,Potency,[9],25.3 µM (active) and 28 µM (active)
same,Potency,[10],63.6 µM (active) and 39.6 µM (active) and 23.9 µM (active)
same,Potency,[11],4.5 µM (active) and 7.9 µM (active) and 3.01 µM (active)
same,Potency,[12],50.5 µM (active) and 31.4 µM (active) and 21.3 µM (active)
same,Potency,[13],50.5 µM (active) and 19.8 µM (active) and 23.9 µM (active)
same,Potency,[14],16 µM (active) and 14 µM (active) and 9.52 µM (active)
same,Potency,[15],25.3 µM (active) and 17.7 µM (active) and 19 µM (active)
same,Potency,[16],20.1 µM (active) and 14 µM (active) and 10.7 µM (active)
